Tests used:
Assay in all cases: PBM binding z-score (relative to random genomic background probes); higher = stronger binding; sequences stand for … in GC…GCGATTGACAGCGTAGAATGAAGG
[1] = system: RARb homodimer (NR concentration 270 nM)
Procedure, shortened: (§1)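 Custom Agilent 4×180K protein-binding microarrays carried double-stranded probes. Their 34-nt variable regions held direct-repeat seeds, single-nucleotide variants, half-site ablations and random human genomic background sequences. Arrays were incubated 1 h with ligand-free nuclear receptor dimers in PBS pH 7.4, 2% milk, 0.02% Triton X-100, 1 mM DTT, 0.2 mg/mL BSA and 0.4 mg/ml salmon testes DNA. Antibodies against each partner (one per run) detected binding, and scanned fluorescence was regression-normalized. Binding z-scores use random background probes as reference.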

[2] = system: RARg:RXRa (NR concentration 270 nM, RXRa partner concentration 90 nM)
Procedure, shortened: as §1

[3] = system: RARg homodimer (NR concentration 270 nM)
Procedure, shortened: as §1

[4] = system: RXRa DBDmut IVT, anti-RXR (DBD mutation: RXRa K156A/R161A, NR concentration 90 nM)
Procedure, shortened: as §1

[5] = system: RXRa homodimer (NR concentration 180 nM)
Procedure, shortened: as §1

[6] = system: THRa:RXRa (NR concentration 90 nM, RXRa partner concentration 90 nM)
Procedure, shortened: as §1

[7] = system: THRa homodimer (NR concentration 90 nM)
Procedure, shortened: as §1

[8] = system: VDR homodimer (NR concentration 270 nM)
Procedure, shortened: as §1

CTTACTGGGCCATCAGGTCATTGATATCAACGTT
PBM binding z-score [1]: 2.78
PBM binding z-score [2]: 2.32
PBM binding z-score [3]: 2.54
PBM binding z-score [4]: 0.956
PBM binding z-score [5]: 1.33
PBM binding z-score [6]: 3.24
PBM binding z-score [7]: 3.08
PBM binding z-score [8]: 1.94

GGAACGAGGGCAAATTGATAGCAGAGTTTGATGG
PBM binding z-score [1]: 1.18
PBM binding z-score [2]: 1.48
PBM binding z-score [3]: 1.67
PBM binding z-score [4]: 2.21
PBM binding z-score [5]: 1
PBM binding z-score [6]: 0.906
PBM binding z-score [7]: -0.171
PBM binding z-score [8]: 1.31

ACAGACAGGTGATGAAGGTAACCCAGGCTATCAT
PBM binding z-score [1]: 0.672
PBM binding z-score [2]: 0.398
PBM binding z-score [3]: 0.392
PBM binding z-score [4]: -0.925
PBM binding z-score [5]: 0.473
PBM binding z-score [6]: 0.892
PBM binding z-score [7]: 0.124
PBM binding z-score [8]: -0.253

TACCCTAGGTCATGCGGGCCAGTATAGTGTCGGC
PBM binding z-score [1]: 3.28
PBM binding z-score [2]: 4.07
PBM binding z-score [3]: 4.89
PBM binding z-score [4]: 0.8
PBM binding z-score [5]: 3.33
PBM binding z-score [6]: 3.18
PBM binding z-score [7]: 1.48
PBM binding z-score [8]: 1.26

CAAACTATGTCAAGAGGTCAAAGTCCGCTTCCCG
PBM binding z-score [1]: 4.59
PBM binding z-score [2]: 5.95
PBM binding z-score [3]: 5.29
PBM binding z-score [4]: 2.09
PBM binding z-score [5]: 6.87
PBM binding z-score [6]: 3.65
PBM binding z-score [7]: 1.79
PBM binding z-score [8]: 4.22

TCTATTAGTTGATTAGGGCAACCGTAACAGCGGA
PBM binding z-score [1]: 0.955
PBM binding z-score [2]: 0.567
PBM binding z-score [3]: 0.671
PBM binding z-score [4]: 1.16
PBM binding z-score [5]: 0.558
PBM binding z-score [6]: 0.75
PBM binding z-score [7]: 0.547
PBM binding z-score [8]: 0.281

TCAGACCGGTGAAGGTAACTCAGGTACGCAGTCG
PBM binding z-score [1]: 0.271
PBM binding z-score [2]: 0.022
PBM binding z-score [3]: -0.104
PBM binding z-score [4]: 0.832
PBM binding z-score [5]: 0.506
PBM binding z-score [6]: 1.29
PBM binding z-score [7]: -0.0547
PBM binding z-score [8]: 0.152

CGAACTAGGTCAGAACAGGACAGTGACGGATGAT
PBM binding z-score [1]: 2
PBM binding z-score [2]: 2.38
PBM binding z-score [3]: 3.42
PBM binding z-score [4]: 0.578
PBM binding z-score [5]: 1.31
PBM binding z-score [6]: 3.31
PBM binding z-score [7]: 0.199
PBM binding z-score [8]: 0.168

GGAACGAGGGCATTCGAATTGATAGCATGGCGAT
PBM binding z-score [1]: 0.601
PBM binding z-score [2]: 1.21
PBM binding z-score [3]: 1.55
PBM binding z-score [4]: 3.14
PBM binding z-score [5]: 0.908
PBM binding z-score [6]: 0.827
PBM binding z-score [7]: -0.231
PBM binding z-score [8]: 1.99

CAAACTAGGTCAAAGGTCAATGTCGAGCCAACCA
PBM binding z-score [1]: 5.2
PBM binding z-score [2]: 8.62
PBM binding z-score [3]: 7.28
PBM binding z-score [4]: 3.16
PBM binding z-score [5]: 9.99
PBM binding z-score [6]: 4.71
PBM binding z-score [7]: 1.71
PBM binding z-score [8]: 3.03

CCTGCTTGGTCAATGGTCAGCTAAAGCAGCTCGC
PBM binding z-score [1]: 0.507
PBM binding z-score [2]: -0.324
PBM binding z-score [3]: 0.0947
PBM binding z-score [4]: 0.0969
PBM binding z-score [5]: -0.389
PBM binding z-score [6]: -0.501
PBM binding z-score [7]: -0.238
PBM binding z-score [8]: -0.585

AGAATGAGGTTAGACGTAGATCAGGGAAGAAAGT
PBM binding z-score [1]: 0.932
PBM binding z-score [2]: 0.987
PBM binding z-score [3]: 0.859
PBM binding z-score [4]: 0.209
PBM binding z-score [5]: 1.17
PBM binding z-score [6]: 1.55
PBM binding z-score [7]: 0.554
PBM binding z-score [8]: 0.591

CAAACTCGGTCAAGAGGTCAAAGTCCGCTTCCCG
PBM binding z-score [1]: 5.17
PBM binding z-score [2]: 7.26
PBM binding z-score [3]: 6.13
PBM binding z-score [4]: 2.01
PBM binding z-score [5]: 6.42
PBM binding z-score [6]: 3.9
PBM binding z-score [7]: 1.61
PBM binding z-score [8]: 3.72

CCTATTAGTTGACCATAAGGCCAACCGAAGCTCG
PBM binding z-score [1]: 1.68
PBM binding z-score [2]: 0.941
PBM binding z-score [3]: 0.942
PBM binding z-score [4]: 0.893
PBM binding z-score [5]: 0.779
PBM binding z-score [6]: 2
PBM binding z-score [7]: 1.89
PBM binding z-score [8]: 1.06

TTTTGTAGATCAGCAGGTTAAGAAAGCTGGCCAA
PBM binding z-score [1]: 0.145
PBM binding z-score [2]: -0.111
PBM binding z-score [3]: -0.252
PBM binding z-score [4]: -0.708
PBM binding z-score [5]: 0.104
PBM binding z-score [6]: 0.144
PBM binding z-score [7]: -0.308
PBM binding z-score [8]: -0.168

CCTACTTGGCCAAAGGTCATTGATTCCAATGCTC
PBM binding z-score [1]: 4.5
PBM binding z-score [2]: 5.37
PBM binding z-score [3]: 4.64
PBM binding z-score [4]: 2.06
PBM binding z-score [5]: 6.05
PBM binding z-score [6]: 3.3
PBM binding z-score [7]: 1.25
PBM binding z-score [8]: 2.51

GCAGACAGGTGAAACGCTGGTAACTCAGGGTGGC
PBM binding z-score [1]: -0.219
PBM binding z-score [2]: 0.167
PBM binding z-score [3]: -0.138
PBM binding z-score [4]: -0.318
PBM binding z-score [5]: 0.612
PBM binding z-score [6]: 0.209
PBM binding z-score [7]: -0.645
PBM binding z-score [8]: -0.838

AATACCGGGTCACTAGGCCAGAGTAGGTACGAAT
PBM binding z-score [1]: 2.74
PBM binding z-score [2]: 4.17
PBM binding z-score [3]: 3.95
PBM binding z-score [4]: 1.2
PBM binding z-score [5]: 4.15
PBM binding z-score [6]: 3.08
PBM binding z-score [7]: 0.928
PBM binding z-score [8]: 1.22

GCATATAGGTAATACAAGGTGCAAGTCCGATTGT
PBM binding z-score [1]: -0.0695
PBM binding z-score [2]: 0.291
PBM binding z-score [3]: 0.14
PBM binding z-score [4]: 0.314
PBM binding z-score [5]: 0.27
PBM binding z-score [6]: 1.52
PBM binding z-score [7]: -0.516
PBM binding z-score [8]: 0.533

CCTCGGAGGACATCAGGAGGTCAGAGCTGCCAGA
PBM binding z-score [1]: 3.17
PBM binding z-score [2]: 3.48
PBM binding z-score [3]: 3.04
PBM binding z-score [4]: 0.267
PBM binding z-score [5]: 2.63
PBM binding z-score [6]: 2.67
PBM binding z-score [7]: 1.05
PBM binding z-score [8]: 1.06

GCTATGAGTTGAAAGGGCAACCGAATGATTCTCG
PBM binding z-score [1]: 2.14
PBM binding z-score [2]: 2.06
PBM binding z-score [3]: 1.7
PBM binding z-score [4]: 1.93
PBM binding z-score [5]: 2.78
PBM binding z-score [6]: 1.17
PBM binding z-score [7]: -0.184
PBM binding z-score [8]: 0.754

CAAACTAGGTCACAGAGGTCAAAGGCCGTGCGTA
PBM binding z-score [1]: 5.17
PBM binding z-score [2]: 7.3
PBM binding z-score [3]: 7.71
PBM binding z-score [4]: 3.23
PBM binding z-score [5]: 8.06
PBM binding z-score [6]: 4.42
PBM binding z-score [7]: 2.89
PBM binding z-score [8]: 6.86

ATATGCAGGTTACATCCGGGTCATTCAGGCTATG
PBM binding z-score [1]: 2.86
PBM binding z-score [2]: 4.04
PBM binding z-score [3]: 2.1
PBM binding z-score [4]: 0.784
PBM binding z-score [5]: 3.53
PBM binding z-score [6]: 3.97
PBM binding z-score [7]: 2.19
PBM binding z-score [8]: 2.77

TCATATAGGCAAATGCTAGGTGAAAGTCCGATCT
PBM binding z-score [1]: 0.285
PBM binding z-score [2]: 0.0737
PBM binding z-score [3]: 0.0347
PBM binding z-score [4]: 1.15
PBM binding z-score [5]: 0.445
PBM binding z-score [6]: 0.84
PBM binding z-score [7]: 0.227
PBM binding z-score [8]: -0.285

AGAATGAGGTTACCAAAGATCAGGGTAACGCTTG
PBM binding z-score [1]: 1.37
PBM binding z-score [2]: 2.15
PBM binding z-score [3]: 1.95
PBM binding z-score [4]: 1.3
PBM binding z-score [5]: 3.07
PBM binding z-score [6]: 3.1
PBM binding z-score [7]: 1.43
PBM binding z-score [8]: 0.478

ATCTCTAGGTAACAAGTTCAATGAAAGAGAGGAC
PBM binding z-score [1]: 2.24
PBM binding z-score [2]: 2.06
PBM binding z-score [3]: 1.8
PBM binding z-score [4]: 2.15
PBM binding z-score [5]: 1.31
PBM binding z-score [6]: 1.76
PBM binding z-score [7]: 1.19
PBM binding z-score [8]: 3.97

TCTGCTAGGTCCGTTGGTCAGCTAACGAGCTGCC
PBM binding z-score [1]: -0.396
PBM binding z-score [2]: -0.454
PBM binding z-score [3]: -0.542
PBM binding z-score [4]: 0.392
PBM binding z-score [5]: -0.5
PBM binding z-score [6]: -0.748
PBM binding z-score [7]: -1.13
PBM binding z-score [8]: -0.592

CGTCCAAGGTCAGGAGGTCAGTGAAAGCGACGTG
PBM binding z-score [1]: 5.53
PBM binding z-score [2]: 7.05
PBM binding z-score [3]: 7.08
PBM binding z-score [4]: 2.75
PBM binding z-score [5]: 6.98
PBM binding z-score [6]: 4.05
PBM binding z-score [7]: 2.68
PBM binding z-score [8]: 2.82

CCGAGTAGGTTATGGGGCATTCTGGCAACGGTGA
PBM binding z-score [1]: 1.05
PBM binding z-score [2]: 0.374
PBM binding z-score [3]: 0.468
PBM binding z-score [4]: 0.11
PBM binding z-score [5]: 0.554
PBM binding z-score [6]: 0.0308
PBM binding z-score [7]: 0.157
PBM binding z-score [8]: 0.195
